# Experimental data reported in publication PMC11062922 (Nature Chemical Biology, 2023).
# Where two headings read alike, the source gives them in different places.
# Experiments:
# Settings in all cases: read-out: apparent Kd, n = 1
# PAK4 = system: PAK4
# PHKG2 = system: PHKG2
# PKN1 = system: PKN1
# [1] = compound concentrations:100 nM and 1000 nM (sheet 'Lestaurtinib' of Supplementary Table 1),run:Lestaurtinib_02766_R2,Plate:MR027
# [2] = compound concentrations:100 nM and 1000 nM (sheet 'Lestaurtinib' of Supplementary Table 1),run:Lestaurtinib_02768_R1,Plate:MR028
# [3] = compound concentrations:100 nM and 1000 nM (sheet 'Lestaurtinib' of Supplementary Table 1),run:Lestaurtinib_02795_R1,Plate:MR022
# [4] = compound concentrations:100 nM and 1000 nM (sheet 'Lestaurtinib' of Supplementary Table 1),run:Lestaurtinib_02795_R3,Plate:MR022
# [5] = compound concentrations:100 nM and 1000 nM (sheet 'Lestaurtinib' of Supplementary Table 1),run:Lestaurtinib_02896_R3,Plate:MR030
# [6] = compound concentrations:100 nM and 1000 nM (sheet 'Lestaurtinib' of Supplementary Table 1),run:Lestaurtinib_03172_R1,Plate:MR031
# [7] = compound concentrations:100 nM and 1000 nM (sheet 'Lestaurtinib' of Supplementary Table 1),run:Lestaurtinib_03172_R3,Plate:MR031
# [8] = compound concentrations:100 nM and 1000 nM (sheet 'Lestaurtinib' of Supplementary Table 1),run:Lestaurtinib_03252_R1,Plate:MR032
# [9] = compound concentrations:100 nM and 1000 nM (sheet 'Lestaurtinib' of Supplementary Table 1),run:Lestaurtinib_03252_R2,Plate:MR032
# [10] = compound concentrations:100 nM and 1000 nM (sheet 'Lestaurtinib' of Supplementary Table 1),run:Lestaurtinib_03260_R1,Plate:MR033
# [11] = compound concentrations:100 nM and 1000 nM (sheet 'Lestaurtinib' of Supplementary Table 1),run:Lestaurtinib_03260_R2,Plate:MR033
# [12] = compound concentrations:100 nM and 1000 nM (sheet 'Lestaurtinib' of Supplementary Table 1),run:Lestaurtinib_02339_R1,Plate:MR001
# [13] = compound concentrations:100 nM and 1000 nM (sheet 'Lestaurtinib' of Supplementary Table 1),run:Lestaurtinib_02339_R2,Plate:MR001
# [14] = compound concentrations:100 nM and 1000 nM (sheet 'Lestaurtinib' of Supplementary Table 1),run:Lestaurtinib_02364_R1,Plate:MR002
substance,measurement,setting,value
Lestaurtinib,potency estimated from few doses,PAK4; [1],23.7 nM
same,potency estimated from few doses,PAK4; [2],35.4 nM
same,potency estimated from few doses,"PAK4; compound concentrations:100 nM and 1000 nM (sheet 'Lestaurtinib' of Supplementary Table 1),run:Lestaurtinib_02768_R2,Plate:MR028",29.5 nM
same,potency estimated from few doses,"PAK4; compound concentrations:100 nM and 1000 nM (sheet 'Lestaurtinib' of Supplementary Table 1),run:Lestaurtinib_02768_R3,Plate:MR028",32.7 nM
same,potency estimated from few doses,PAK4; [3],35.1 nM
same,potency estimated from few doses,"PAK4; compound concentrations:100 nM and 1000 nM (sheet 'Lestaurtinib' of Supplementary Table 1),run:Lestaurtinib_02795_R2,Plate:MR022",29.7 nM
same,potency estimated from few doses,PAK4; [4],113 nM
same,potency estimated from few doses,"PAK4; compound concentrations:100 nM and 1000 nM (sheet 'Lestaurtinib' of Supplementary Table 1),run:Lestaurtinib_02802_R3,Plate:MR029",24.8 nM
same,potency estimated from few doses,"PAK4; compound concentrations:100 nM and 1000 nM (sheet 'Lestaurtinib' of Supplementary Table 1),run:Lestaurtinib_02896_R1,Plate:MR030",35.9 nM
same,potency estimated from few doses,"PAK4; compound concentrations:100 nM and 1000 nM (sheet 'Lestaurtinib' of Supplementary Table 1),run:Lestaurtinib_02896_R2,Plate:MR030",30.1 nM
same,potency estimated from few doses,PAK4; [5],36.2 nM
same,potency estimated from few doses,PAK4; [6],32.7 nM
same,potency estimated from few doses,"PAK4; compound concentrations:100 nM and 1000 nM (sheet 'Lestaurtinib' of Supplementary Table 1),run:Lestaurtinib_03172_R2,Plate:MR031",29.6 nM
same,potency estimated from few doses,PAK4; [7],26.1 nM
same,potency estimated from few doses,PAK4; [8],43.4 nM
same,potency estimated from few doses,PAK4; [9],25.3 nM
same,potency estimated from few doses,PAK4; [10],48.6 nM
same,potency estimated from few doses,PAK4; [11],48 nM
same,potency estimated from few doses,PHKG2; [12],838 nM
same,potency estimated from few doses,PHKG2; [13],142 nM
same,potency estimated from few doses,"PHKG2; compound concentrations:100 nM and 1000 nM (sheet 'Lestaurtinib' of Supplementary Table 1),run:Lestaurtinib_02339_R3,Plate:MR001",275 nM
same,potency estimated from few doses,PHKG2; [14],462 nM
same,potency estimated from few doses,"PHKG2; compound concentrations:100 nM and 1000 nM (sheet 'Lestaurtinib' of Supplementary Table 1),run:Lestaurtinib_02364_R2,Plate:MR002",360 nM
same,potency estimated from few doses,"PHKG2; compound concentrations:100 nM and 1000 nM (sheet 'Lestaurtinib' of Supplementary Table 1),run:Lestaurtinib_02364_R3,Plate:MR002",574 nM
same,potency estimated from few doses,"PHKG2; compound concentrations:100 nM and 1000 nM (sheet 'Lestaurtinib' of Supplementary Table 1),run:Lestaurtinib_02367_R1,Plate:MR003",323 nM
same,potency estimated from few doses,"PHKG2; compound concentrations:100 nM and 1000 nM (sheet 'Lestaurtinib' of Supplementary Table 1),run:Lestaurtinib_02367_R3,Plate:MR003",356 nM
same,potency estimated from few doses,"PHKG2; compound concentrations:100 nM and 1000 nM (sheet 'Lestaurtinib' of Supplementary Table 1),run:Lestaurtinib_02381_R1,Plate:MR004",137 nM
same,potency estimated from few doses,"PHKG2; compound concentrations:100 nM and 1000 nM (sheet 'Lestaurtinib' of Supplementary Table 1),run:Lestaurtinib_02381_R2,Plate:MR004",197 nM
same,potency estimated from few doses,"PHKG2; compound concentrations:100 nM and 1000 nM (sheet 'Lestaurtinib' of Supplementary Table 1),run:Lestaurtinib_02381_R3,Plate:MR004",144 nM
same,potency estimated from few doses,"PHKG2; compound concentrations:100 nM and 1000 nM (sheet 'Lestaurtinib' of Supplementary Table 1),run:Lestaurtinib_02422_R1,Plate:MR006",213 nM
same,potency estimated from few doses,"PHKG2; compound concentrations:100 nM and 1000 nM (sheet 'Lestaurtinib' of Supplementary Table 1),run:Lestaurtinib_02422_R2,Plate:MR006",55.3 nM
same,potency estimated from few doses,"PHKG2; compound concentrations:100 nM and 1000 nM (sheet 'Lestaurtinib' of Supplementary Table 1),run:Lestaurtinib_02437_R1,Plate:MR007",135 nM
same,potency estimated from few doses,"PHKG2; compound concentrations:100 nM and 1000 nM (sheet 'Lestaurtinib' of Supplementary Table 1),run:Lestaurtinib_02443_R1,Plate:MR009",170 nM
same,potency estimated from few doses,"PHKG2; compound concentrations:100 nM and 1000 nM (sheet 'Lestaurtinib' of Supplementary Table 1),run:Lestaurtinib_02443_R2,Plate:MR009",193 nM
same,potency estimated from few doses,"PHKG2; compound concentrations:100 nM and 1000 nM (sheet 'Lestaurtinib' of Supplementary Table 1),run:Lestaurtinib_02443_R3,Plate:MR009",99.2 nM
same,potency estimated from few doses,"PHKG2; compound concentrations:100 nM and 1000 nM (sheet 'Lestaurtinib' of Supplementary Table 1),run:Lestaurtinib_02473_R1,Plate:MR010",310 nM
same,potency estimated from few doses,"PHKG2; compound concentrations:100 nM and 1000 nM (sheet 'Lestaurtinib' of Supplementary Table 1),run:Lestaurtinib_02473_R2,Plate:MR010",228 nM
same,potency estimated from few doses,"PHKG2; compound concentrations:100 nM and 1000 nM (sheet 'Lestaurtinib' of Supplementary Table 1),run:Lestaurtinib_02473_R3,Plate:MR010",159 nM
same,potency estimated from few doses,"PHKG2; compound concentrations:100 nM and 1000 nM (sheet 'Lestaurtinib' of Supplementary Table 1),run:Lestaurtinib_02482_R1,Plate:MR011",197 nM
same,potency estimated from few doses,"PHKG2; compound concentrations:100 nM and 1000 nM (sheet 'Lestaurtinib' of Supplementary Table 1),run:Lestaurtinib_02482_R2,Plate:MR011",501 nM
same,potency estimated from few doses,"PHKG2; compound concentrations:100 nM and 1000 nM (sheet 'Lestaurtinib' of Supplementary Table 1),run:Lestaurtinib_02482_R3,Plate:MR011",248 nM
same,potency estimated from few doses,"PHKG2; compound concentrations:100 nM and 1000 nM (sheet 'Lestaurtinib' of Supplementary Table 1),run:Lestaurtinib_02496_R1,Plate:MR013",115 nM
same,potency estimated from few doses,"PHKG2; compound concentrations:100 nM and 1000 nM (sheet 'Lestaurtinib' of Supplementary Table 1),run:Lestaurtinib_02496_R2,Plate:MR013",362 nM
same,potency estimated from few doses,"PHKG2; compound concentrations:100 nM and 1000 nM (sheet 'Lestaurtinib' of Supplementary Table 1),run:Lestaurtinib_02496_R3,Plate:MR013",182 nM
same,potency estimated from few doses,"PHKG2; compound concentrations:100 nM and 1000 nM (sheet 'Lestaurtinib' of Supplementary Table 1),run:Lestaurtinib_02566_R1,Plate:MR014",309 nM
same,potency estimated from few doses,"PHKG2; compound concentrations:100 nM and 1000 nM (sheet 'Lestaurtinib' of Supplementary Table 1),run:Lestaurtinib_02566_R2,Plate:MR014",151 nM
same,potency estimated from few doses,"PHKG2; compound concentrations:100 nM and 1000 nM (sheet 'Lestaurtinib' of Supplementary Table 1),run:Lestaurtinib_02566_R3,Plate:MR014",182 nM
same,potency estimated from few doses,"PHKG2; compound concentrations:100 nM and 1000 nM (sheet 'Lestaurtinib' of Supplementary Table 1),run:Lestaurtinib_02572_R1,Plate:MR015",92 nM
same,potency estimated from few doses,"PHKG2; compound concentrations:100 nM and 1000 nM (sheet 'Lestaurtinib' of Supplementary Table 1),run:Lestaurtinib_02572_R2,Plate:MR015",444 nM
same,potency estimated from few doses,"PHKG2; compound concentrations:100 nM and 1000 nM (sheet 'Lestaurtinib' of Supplementary Table 1),run:Lestaurtinib_02584_R1,Plate:MR017",215 nM
same,potency estimated from few doses,"PHKG2; compound concentrations:100 nM and 1000 nM (sheet 'Lestaurtinib' of Supplementary Table 1),run:Lestaurtinib_02584_R2,Plate:MR017",239 nM
same,potency estimated from few doses,"PHKG2; compound concentrations:100 nM and 1000 nM (sheet 'Lestaurtinib' of Supplementary Table 1),run:Lestaurtinib_02606_R1,Plate:MR019",197 nM
same,potency estimated from few doses,"PHKG2; compound concentrations:100 nM and 1000 nM (sheet 'Lestaurtinib' of Supplementary Table 1),run:Lestaurtinib_02606_R2,Plate:MR019",175 nM
same,potency estimated from few doses,"PHKG2; compound concentrations:100 nM and 1000 nM (sheet 'Lestaurtinib' of Supplementary Table 1),run:Lestaurtinib_02606_R3,Plate:MR019",636 nM
same,potency estimated from few doses,"PHKG2; compound concentrations:100 nM and 1000 nM (sheet 'Lestaurtinib' of Supplementary Table 1),run:Lestaurtinib_02624_R1,Plate:MR020",390 nM
same,potency estimated from few doses,"PHKG2; compound concentrations:100 nM and 1000 nM (sheet 'Lestaurtinib' of Supplementary Table 1),run:Lestaurtinib_02624_R3,Plate:MR020",244 nM
same,potency estimated from few doses,"PHKG2; compound concentrations:100 nM and 1000 nM (sheet 'Lestaurtinib' of Supplementary Table 1),run:Lestaurtinib_02724_R1,Plate:MR021",270 nM
same,potency estimated from few doses,"PHKG2; compound concentrations:100 nM and 1000 nM (sheet 'Lestaurtinib' of Supplementary Table 1),run:Lestaurtinib_02724_R2,Plate:MR021",239 nM
same,potency estimated from few doses,"PHKG2; compound concentrations:100 nM and 1000 nM (sheet 'Lestaurtinib' of Supplementary Table 1),run:Lestaurtinib_02724_R3,Plate:MR021",180 nM
same,potency estimated from few doses,"PHKG2; compound concentrations:100 nM and 1000 nM (sheet 'Lestaurtinib' of Supplementary Table 1),run:Lestaurtinib_02741_R1,Plate:MR023",372 nM
same,potency estimated from few doses,"PHKG2; compound concentrations:100 nM and 1000 nM (sheet 'Lestaurtinib' of Supplementary Table 1),run:Lestaurtinib_02741_R2,Plate:MR023",355 nM
same,potency estimated from few doses,"PHKG2; compound concentrations:100 nM and 1000 nM (sheet 'Lestaurtinib' of Supplementary Table 1),run:Lestaurtinib_02741_R3,Plate:MR023",301 nM
same,potency estimated from few doses,"PHKG2; compound concentrations:100 nM and 1000 nM (sheet 'Lestaurtinib' of Supplementary Table 1),run:Lestaurtinib_02748_R1,Plate:MR024",208 nM
same,potency estimated from few doses,"PHKG2; compound concentrations:100 nM and 1000 nM (sheet 'Lestaurtinib' of Supplementary Table 1),run:Lestaurtinib_02748_R3,Plate:MR024",211 nM
same,potency estimated from few doses,"PHKG2; compound concentrations:100 nM and 1000 nM (sheet 'Lestaurtinib' of Supplementary Table 1),run:Lestaurtinib_02765_R1,Plate:MR026",637 nM
same,potency estimated from few doses,"PHKG2; compound concentrations:100 nM and 1000 nM (sheet 'Lestaurtinib' of Supplementary Table 1),run:Lestaurtinib_02765_R2,Plate:MR026",849 nM
same,potency estimated from few doses,"PHKG2; compound concentrations:100 nM and 1000 nM (sheet 'Lestaurtinib' of Supplementary Table 1),run:Lestaurtinib_02765_R3,Plate:MR026",487 nM
same,potency estimated from few doses,"PHKG2; compound concentrations:100 nM and 1000 nM (sheet 'Lestaurtinib' of Supplementary Table 1),run:Lestaurtinib_02766_R1,Plate:MR027",440 nM
same,potency estimated from few doses,PHKG2; [1],170 nM
same,potency estimated from few doses,PHKG2; [2],124 nM
same,potency estimated from few doses,PHKG2; [3],217 nM
same,potency estimated from few doses,PHKG2; [4],347 nM
same,potency estimated from few doses,"PHKG2; compound concentrations:100 nM and 1000 nM (sheet 'Lestaurtinib' of Supplementary Table 1),run:Lestaurtinib_02802_R2,Plate:MR029",197 nM
same,potency estimated from few doses,PHKG2; [5],250 nM
same,potency estimated from few doses,PHKG2; [6],153 nM
same,potency estimated from few doses,PHKG2; [7],213 nM
same,potency estimated from few doses,PHKG2; [8],635 nM
same,potency estimated from few doses,PHKG2; [9],91.1 nM
same,potency estimated from few doses,PHKG2; [10],321 nM
same,potency estimated from few doses,PHKG2; [11],323 nM
same,potency estimated from few doses,"PHKG2; compound concentrations:100 nM and 1000 nM (sheet 'Lestaurtinib' of Supplementary Table 1),run:Lestaurtinib_03260_R3,Plate:MR033",212 nM
same,potency estimated from few doses,PKN1; [12],424 nM
same,potency estimated from few doses,PKN1; [13],316 nM
same,potency estimated from few doses,PKN1; [14],497 nM
